Conditions in all cases: mRNA level, 48 h; actives raise or lower the signal
Read-out in assay [1]: Cytochrome P450 (CYP24A1), CYP24A1 (gene 1591)
The experiment in a line: LTEA_HepaRG_CYP24A1: Life Technologies and Expression Analysis (LTEA) Assay for Cytochrome P450 (CYP24A1) using HepaRG (AID 2283478). The procedure, abridged:
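HepaRG, 48 h chemical exposure, 8-pt half-log CRC from 100 uM, 0.5% DMSO vehicle, duplicates. Endpoint: CYP24A1 mRNA by Fluidigm TaqMan qRT-PCR, normalized ACTB/GAPDH/POLR2A; gain/loss fit vs DMSO.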

Read-out in assay [2]: Cytochrome P450 (CYP1A2), CYP1A2 (gene 1544)
The experiment in a line: LTEA_HepaRG_CYP1A2: Life Technologies and Expression Analysis (LTEA) Assay for Cytochrome P450 (CYP1A2) using HepaRG (AID 2283479). The method in brief: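 CYP1A2 transcript induction or loss, quantified by Fluidigm qRT-PCR against three housekeeping genes, was fitted bidirectionally against 0.5% DMSO controls. Human HepaRG cells received eight half-log concentrations from 100 uM over 48 h.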

Read-out in assay [3]: cysteine-aspartic acid protease (CASP8), CASP8 (gene 841)
Kind of assay: LTEA_HepaRG_CASP8: Life Technologies and Expression Analysis (LTEA) Assay for cysteine-aspartic acid protease (CASP8) using HepaRG (AID 2283480). The procedure, abridged:
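HepaRG, 48 h exposure, duplicate wells; 8 conc, half-log from 100 uM, 0.5% DMSO. Serum-free induction medium. CASP8 mRNA by TaqMan qRT-PCR, norm. ACTB/GAPDH/POLR2A; gain/loss fitted vs DMSO.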

Read-out in assay [4]: Cytochrome P450 (CYP2B6), CYP2B6 (gene 1555)
Kind of assay: LTEA_HepaRG_CYP2B6: Life Technologies and Expression Analysis (LTEA) Assay for Cytochrome P450 (CYP2B6) using HepaRG (AID 2283481). The method in brief:
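HepaRG cells plated 48 h, switched to serum-free induction medium, then dosed 48 h (8 points, half-log from 100 uM, 0.5% DMSO). RNA isolated; CYP2B6 expression measured by qRT-PCR; gain or loss fitted relative to DMSO.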

Read-out in assay [5]: Cytochrome P450 2C19 (Homo sapiens) (UniProt P33261)
Kind of assay: LTEA_HepaRG_CYP2C19: Life Technologies and Expression Analysis (LTEA) Assay for CYP2C19 using HepaRG (AID 2283482). The method in brief: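 Transcript levels of CYP2C19 were quantified by qRT-PCR after HepaRG cells were treated for 48 hours with test chemicals up to 100 uM (eight half-log concentrations, 0.5% DMSO vehicle). Gain or loss of signal was fitted relative to DMSO.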

Read-out in a further assay: CYP2C8 (gene 1558)
Kind of assay: LTEA_HepaRG_CYP2C8: Life Technologies and Expression Analysis (LTEA) Assay for CYP2C8 using HepaRG (AID 2283483). The procedure, abridged: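 CYP2C8 mRNA induction or loss, by qRT-PCR normalized to ACTB/GAPDH/POLR2A, is read in HepaRG cells after 48 h treatment. Concentrations run from 100 uM down in half-log dilutions, with 0.5% DMSO as vehicle and baseline.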

Read-out in another assay: CYP2C9 (gene 1559)
The experiment in a line: LTEA_HepaRG_CYP2C9: Life Technologies and Expression Analysis (LTEA) Assay for CYP2C9 using HepaRG (AID 2283484). The procedure, abridged: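 Cells plated 48 h, switched to serum-free induction medium, then treated in duplicate for 48 h at eight concentrations (max 100 uM, 0.5% DMSO). RNA then analysed by qRT-PCR for CYP2C9; curves fitted in both directions relative to DMSO.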

Read-out in another assay: CYP2E1 (gene 1571)
Kind of assay: LTEA_HepaRG_CYP2E1: Life Technologies and Expression Analysis (LTEA) Assay for CYP2E1 using HepaRG (AID 2283485). The procedure, abridged:
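HepaRG cells, plated 48 h, then exposed 48 h in serum-free induction medium to eight half-log concentrations from 100 uM in 0.5% DMSO, duplicate. CYP2E1 mRNA by qRT-PCR, normalized to ACTB/GAPDH/POLR2A; bidirectional fit versus DMSO.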

Read-out in another assay: CYP4A11 (gene 1579)
The experiment in a line: LTEA_HepaRG_CYP4A11: Life Technologies and Expression Analysis (LTEA) Assay for CYP4A11 using HepaRG (AID 2283486). The method in brief: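 HepaRG, 48 h chem exposure, 8 conc (100 uM top, half-log), 0.5% DMSO vehicle; qRT-PCR readout, housekeeping-gene normalized; bidirectional curve fit vs DMSO baseline.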

Read-out in assay [6]: Cytochrome P450 3A4 (Homo sapiens) (UniProt P08684)
The experiment in a line: LTEA_HepaRG_CYP3A4: Life Technologies and Expression Analysis (LTEA) Assay for CYP3A4 using HepaRG (AID 2283487). The method in brief:
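In a human hepatic line (HepaRG), duplicate wells were treated 48 h with up to 100 uM chemical in half-log dilutions. Endpoint: CYP3A4 mRNA induction or loss relative to 0.5% DMSO vehicle, by qRT-PCR.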

Read-out in assay [7]: Pro-epidermal growth factor (Homo sapiens) (UniProt P01133)
The experiment in a line: LTEA_HepaRG_EGF: Life Technologies and Expression Analysis (LTEA) Assay for Epidermal growth factor (EGF) using HepaRG (AID 2283489). The method in brief:
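HepaRG, 48 h dosing, 100 uM top, half-log x8, 0.5% DMSO. Readout: TaqMan qRT-PCR (Fluidigm array), housekeeping-normalized. Gain or loss of signal fit vs DMSO.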

Read-out in assay [8]: Early growth response protein 1 (EGR1) transcription factor, EGR1 (gene 1958)
Kind of assay: LTEA_HepaRG_EGR1: Life Technologies and Expression Analysis (LTEA) Assay for Early growth response protein 1 (EGR1) transcription factor using HepaRG (AID 2283490). The method in brief:
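Read-out is EGR1 mRNA level by qRT-PCR, normalized to three housekeeping genes and analysed for gain or loss of signal against 0.5% DMSO. Source cells: human HepaRG, treated 48 h at up to 100 uM in half-log dilutions.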

Read-out in assay [9]: Ezrin (EZR), EZR (gene 7430)
Kind of assay: LTEA_HepaRG_EZR: Life Technologies and Expression Analysis (LTEA) Assay for Ezrin (EZR) using HepaRG (AID 2283491). The method in brief: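 Gain or loss of EZR mRNA is scored relative to 0.5% DMSO in human HepaRG cultures treated 48 h with test chemicals in duplicate, eight half-log concentrations from 100 uM.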

Read-out in assay [10]: Cytochrome P450 3A7 (Homo sapiens) (UniProt P24462)
The experiment in a line: LTEA_HepaRG_CYP3A7: Life Technologies and Expression Analysis (LTEA) Assay for CYP3A7 using HepaRG (AID 2283492). The procedure, abridged:
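Human HepaRG liver cells, 48 h post-plating, switched to serum-free induction medium and exposed in duplicate for 48 h. Dosing: 100 uM top, half-log dilutions, 8 points, 0.5% DMSO vehicle. Read-out: CYP3A7 mRNA, gain or loss fitted against DMSO baseline.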

Read-out in another assay: CYP3A5 (gene 1577)
Kind of assay: LTEA_HepaRG_CYP3A5: Life Technologies and Expression Analysis (LTEA) Assay for CYP3A5 using HepaRG (AID 2283493). The procedure, abridged:
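HepaRG cells, plated 48 h then in serum-free induction medium, dosed in duplicate for 48 h with eight half-log concentrations up to 100 uM in 0.5% DMSO. Gene mRNA by Fluidigm TaqMan qRT-PCR, normalized to ACTB, GAPDH, POLR2A.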

Read-out in assay [11]: Fatty Acid-Binding Protein 1 (FABP1), FABP1 (gene 2168)
The experiment in a line: LTEA_HepaRG_FABP1: Life Technologies and Expression Analysis (LTEA) Assay for Fatty Acid-Binding Protein 1 (FABP1) using HepaRG (AID 2283494). The method in brief:
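HepaRG, 48 h post-plating switched to serum-free induction medium, then dosed 48 h (duplicate, 8 pts, ≤100 uM, 0.5% DMSO). RNA → Fluidigm TaqMan qRT-PCR, FABP1 normed to ACTB/GAPDH/POLR2A. Bidirectional curve fit vs DMSO.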

Read-out in assay [12]: Cytochrome P450 7A1 (Homo sapiens) (UniProt P22680)
Kind of assay: LTEA_HepaRG_CYP7A1: Life Technologies and Expression Analysis (LTEA) Assay for Cytochrome P450 7A1 (CYP7A1) using HepaRG (AID 2283496). The method in brief: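 HepaRG cells plated 48 h, then switched to serum-free induction medium and exposed in duplicate for 48 h to 8-point half-log series from 100 uM in 0.5% DMSO. CYP7A1 mRNA by qRT-PCR (TaqMan), normalized to ACTB/GAPDH/POLR2A; bidirectional fit versus DMSO.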

Read-out in assay [13]: Glutathione S-Transferase (GSTA2), GSTA2 (gene 2939)
Kind of assay: LTEA_HepaRG_GSTA2: Life Technologies and Expression Analysis (LTEA) Assay for Glutathione S-Transferase (GSTA2) using HepaRG (AID 2283497). The procedure, abridged: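 HepaRG, 48 h dosing, 8-pt half-log CRC from 100 uM, 0.5% DMSO vehicle, n=2; RNA → Fluidigm TaqMan qRT-PCR; GSTA2 vs ACTB/GAPDH/POLR2A; gain/loss fit vs DMSO.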

Read-out in assay [14]: DNA damage-inducible transcript 3 (DDIT3), DDIT3 (gene 1649)
The experiment in a line: LTEA_HepaRG_DDIT3: Life Technologies and Expression Analysis (LTEA) Assay for DNA damage-inducible transcript 3 (DDIT3) using HepaRG (AID 2283488). The procedure, abridged: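 HepaRG cells, 48 h after plating, exposed 48 h in serum-free induction medium to 8 half-log concentrations up to 100 uM in 0.5% DMSO, in duplicate. DDIT3 mRNA measured by TaqMan qRT-PCR, normalized to ACTB, GAPDH and POLR2A. Fitted bidirectionally against DMSO.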

Calls of active or inactive are those of the source. The calls were made as follows: active = hit-call score of the fitted dose curve at least 0.9, where 1 is the maximum; inactive = score below 0.9.

By AC50 is commonly meant the concentration at which the activity in the assay is half-maximal.

Chain of Cytochrome P450 3A7 (Homo sapiens) (P24462 whole entry, looked up): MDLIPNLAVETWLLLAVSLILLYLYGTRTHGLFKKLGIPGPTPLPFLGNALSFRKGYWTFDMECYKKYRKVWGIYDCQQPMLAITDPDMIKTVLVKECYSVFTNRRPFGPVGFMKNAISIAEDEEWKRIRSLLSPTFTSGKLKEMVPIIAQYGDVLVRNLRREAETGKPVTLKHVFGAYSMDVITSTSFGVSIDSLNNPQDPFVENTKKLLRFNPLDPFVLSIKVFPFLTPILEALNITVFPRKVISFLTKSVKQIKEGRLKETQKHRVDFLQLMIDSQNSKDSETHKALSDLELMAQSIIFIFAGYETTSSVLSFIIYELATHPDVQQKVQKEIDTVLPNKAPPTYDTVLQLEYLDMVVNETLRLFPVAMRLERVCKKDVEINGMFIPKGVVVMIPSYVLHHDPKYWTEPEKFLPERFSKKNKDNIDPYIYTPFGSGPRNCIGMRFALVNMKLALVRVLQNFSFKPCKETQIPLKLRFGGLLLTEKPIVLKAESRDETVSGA
Chain of Cytochrome P450 2C19 (Homo sapiens) (P33261 whole entry, looked up): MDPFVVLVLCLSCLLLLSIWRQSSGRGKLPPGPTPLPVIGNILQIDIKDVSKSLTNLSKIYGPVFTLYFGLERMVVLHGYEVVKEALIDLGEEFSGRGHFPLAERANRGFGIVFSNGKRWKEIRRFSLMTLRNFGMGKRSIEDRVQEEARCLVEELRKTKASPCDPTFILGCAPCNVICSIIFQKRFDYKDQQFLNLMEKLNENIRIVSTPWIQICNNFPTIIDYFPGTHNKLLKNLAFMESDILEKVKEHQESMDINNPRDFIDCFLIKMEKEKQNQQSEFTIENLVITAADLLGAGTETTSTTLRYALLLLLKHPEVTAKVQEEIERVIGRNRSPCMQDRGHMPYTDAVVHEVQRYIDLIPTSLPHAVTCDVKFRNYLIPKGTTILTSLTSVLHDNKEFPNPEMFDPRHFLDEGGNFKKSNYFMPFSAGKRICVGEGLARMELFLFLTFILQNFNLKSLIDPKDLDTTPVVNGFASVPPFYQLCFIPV
Chain of Cytochrome P450 3A4 (Homo sapiens) (P08684 whole entry, looked up): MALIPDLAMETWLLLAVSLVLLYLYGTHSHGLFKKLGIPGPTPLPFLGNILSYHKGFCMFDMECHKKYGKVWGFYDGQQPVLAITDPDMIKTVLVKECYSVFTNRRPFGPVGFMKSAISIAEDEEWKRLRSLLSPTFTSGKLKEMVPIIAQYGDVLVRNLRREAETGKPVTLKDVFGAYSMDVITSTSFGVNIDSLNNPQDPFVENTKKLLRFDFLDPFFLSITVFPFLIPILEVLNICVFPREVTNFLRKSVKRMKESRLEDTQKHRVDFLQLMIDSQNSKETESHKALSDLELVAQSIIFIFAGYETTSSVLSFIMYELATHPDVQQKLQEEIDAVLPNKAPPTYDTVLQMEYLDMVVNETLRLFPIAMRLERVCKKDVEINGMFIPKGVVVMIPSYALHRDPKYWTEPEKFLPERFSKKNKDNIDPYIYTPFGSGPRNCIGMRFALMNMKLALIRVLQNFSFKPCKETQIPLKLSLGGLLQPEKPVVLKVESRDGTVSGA

For `CC(C)c1nnc2ccc(-c3ocnc3-c3cc(F)ccc3F)cn12`, the call (in assay [1]; in [2]; in assay [3]; in assay [7]; with CYP3A5 (gene 1577)) was inactive. Moreover, the AC50 is 0.619 µM (active) in assay [4]; 91.6 µM (active) in [5]; 82.6 µM (active) in the assay with CYP2C8 (gene 1558); 71.7 µM (active) in the assay with CYP2C9 (gene 1559); 22.2 µM (active) with CYP2E1 (gene 1571); 33.6 µM (active) with CYP4A11 (gene 1579). The AC50 is 1.42 µM (active) in assay [6]; 12.3 µM (active) in assay [8]; 2.38 µM (active) in assay [9]; 81.6 µM (active) in [10]; 52.6 µM (active) in assay [11]; 25.2 µM (active) in [12]. Moreover, in assay [13], the concentration at half-maximal activity (AC50) is 80.5 µM (active).

Take `O=S(=O)(O)c1ccc(N=Nc2c(O)ccc3cc(S(=O)(=O)O)ccc23)cc1`: the result (in assay [1]; in assay [3]; in [5]; with CYP2C8 (gene 1558); with CYP2C9 (gene 1559); with CYP2E1 (gene 1571)) was inactive. Moreover, the compound was classed as inactive (with CYP4A11 (gene 1579); in assay [14]; in assay [7]; in assay [8]; in assay [9]; in [10]). The result (with CYP3A5 (gene 1577); in [11]; in assay [12]; in [13]) was inactive. The AC50 in assay [2] was 50 µM (active); in [4], 22.9 µM (active).

On to `O=C1CN(N=Cc2ccc([N+](=O)[O-])o2)C(=O)N1`, for which the outcome (in [1]; in assay [2]; in assay [3]; in [5]; in the assay with CYP2C9 (gene 1559); in assay [7]) was inactive. In addition, the outcome (in [8]; in assay [9]; in assay [10]; with CYP3A5 (gene 1577)) was inactive. The AC50 in assay [4] is 50 µM (active); with CYP2C8 (gene 1558), 50 µM (active); with CYP2E1 (gene 1571) it was 52.7 µM (active); with CYP4A11 (gene 1579) it was 45.7 µM (active); in assay [14], 80.7 µM (active); in [11], 41.9 µM (active). The AC50 was 22.2 µM (active) in assay [12] and 81.8 µM (active) in [13].

For the compound `CCCc1ccccc1`, the result (in assay [1]; in assay [2]; in assay [3]; in [4]; in assay [5]; with CYP2C8 (gene 1558)) was inactive. Moreover, the result (with CYP2C9 (gene 1559); with CYP2E1 (gene 1571); in the assay with CYP4A11 (gene 1579); in assay [14]; in assay [7]; in [8]) was inactive. Also, the call (in assay [9]; in [10]; in the assay with CYP3A5 (gene 1577); in assay [11]; in assay [12]; in assay [13]) was inactive.

These data come from PubChem BioAssay (EPA / NIEHS).
